Source: the supplement of paper PMC4466140

biological target: CaNbp2; test: SPOT peptide array binding signal intensity (averaged, normalized) (arbitrary units (background-subtracted, floor 0; scale differs between SH3 domains)); higher = stronger binding of the SH3 domain to the peptide
Method in brief: (§1)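 Cellulose membranes carried synthetic 15-mer peptides with cysteines swapped for serines. These were incubated overnight at 4°C with 10 μg/ml of GST-fused SH3 domains from four yeast species in TBS-based blocking buffer. Binding signal, detected with anti-GST antibody and quantified in Genespotter, is the normalized, background-subtracted spot intensity averaged over replicates, in arbitrary units specific to each domain.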

| Binder | SPOT peptide array binding signal intensity |
| --- | --- |
| RNNRPVPPPPPMRTT | 312 |

biological target: CaRvs167; test: as above
Method in brief: as §1

| Binder | SPOT peptide array binding signal intensity |
| --- | --- |
| RNNRPVPPPPPMRTT | 392 |

biological target: CaRvs167-3; test: as above
Method in brief: as §1

| Binder | SPOT peptide array binding signal intensity |
| --- | --- |
| RNNRPVPPPPPMRTT | 1 |

biological target: CaSho1; test: as above
Method in brief: as §1

| Binder | SPOT peptide array binding signal intensity |
| --- | --- |
| RNNRPVPPPPPMRTT | 17 |

biological target: CaSla1-D1-D2; test: as above
Method in brief: as §1

| Binder | SPOT peptide array binding signal intensity |
| --- | --- |
| RNNRPVPPPPPMRTT | 1140 |

biological target: CaSla1-D3; test: as above
Method in brief: as §1

| Binder | SPOT peptide array binding signal intensity |
| --- | --- |
| RNNRPVPPPPPMRTT | 187 |

biological target: ScAbp1; test: as above
Method in brief: as §1

| Binder | SPOT peptide array binding signal intensity |
| --- | --- |
| RNNRPVPPPPPMRTT | 10.5 |

biological target: ScBbc1; test: as above
Method in brief: as §1

| Binder | SPOT peptide array binding signal intensity |
| --- | --- |
| RNNRPVPPPPPMRTT | 58 |

biological target: ScBem1-D1; test: as above
Method in brief: as §1

| Binder | SPOT peptide array binding signal intensity |
| --- | --- |
| RNNRPVPPPPPMRTT | 4 |

biological target: ScBzz1-D1; test: as above
Method in brief: as §1

| Binder | SPOT peptide array binding signal intensity |
| --- | --- |
| RNNRPVPPPPPMRTT | 453 |

biological target: ScBzz1-D2; test: as above
Method in brief: as §1

| Binder | SPOT peptide array binding signal intensity |
| --- | --- |
| RNNRPVPPPPPMRTT | 113 |

biological target: ScCyk3; test: as above
Method in brief: as §1

| Binder | SPOT peptide array binding signal intensity |
| --- | --- |
| RNNRPVPPPPPMRTT | 2.5 |

biological target: ScFus1; test: as above
Method in brief: as §1

| Binder | SPOT peptide array binding signal intensity |
| --- | --- |
| RNNRPVPPPPPMRTT | 2.5 |

biological target: ScHof1; test: as above
Method in brief: as §1

| Binder | SPOT peptide array binding signal intensity |
| --- | --- |
| RNNRPVPPPPPMRTT | 21 |

biological target: ScHse1; test: as above
Method in brief: as §1

| Binder | SPOT peptide array binding signal intensity |
| --- | --- |
| RNNRPVPPPPPMRTT | 49.5 |

biological target: ScLsb1; test: as above
Method in brief: as §1

| Binder | SPOT peptide array binding signal intensity |
| --- | --- |
| RNNRPVPPPPPMRTT | 27 |

biological target: ScLsb2; test: as above
Method in brief: as §1

| Binder | SPOT peptide array binding signal intensity |
| --- | --- |
| RNNRPVPPPPPMRTT | 13.5 |

biological target: ScLsb3; test: as above
Method in brief: as §1

| Binder | SPOT peptide array binding signal intensity |
| --- | --- |
| RNNRPVPPPPPMRTT | 1090 |

biological target: ScLsb4; test: as above
Method in brief: as §1

| Binder | SPOT peptide array binding signal intensity |
| --- | --- |
| RNNRPVPPPPPMRTT | 500 |

biological target: ScMyo3; test: as above
Method in brief: as §1

| Binder | SPOT peptide array binding signal intensity |
| --- | --- |
| RNNRPVPPPPPMRTT | 425 |

biological target: ScMyo5; test: as above
Method in brief: as §1

| Binder | SPOT peptide array binding signal intensity |
| --- | --- |
| RNNRPVPPPPPMRTT | 156 |

biological target: ScNbp2; test: as above
Method in brief: as §1

| Binder | SPOT peptide array binding signal intensity |
| --- | --- |
| RNNRPVPPPPPMRTT | 622 |

biological target: ScPex13; test: as above
Method in brief: as §1

| Binder | SPOT peptide array binding signal intensity |
| --- | --- |
| RNNRPVPPPPPMRTT | 1210 |

biological target: ScRvs167; test: as above
Method in brief: as §1

| Binder | SPOT peptide array binding signal intensity |
| --- | --- |
| RNNRPVPPPPPMRTT | 2320 |

biological target: ScSho1; test: as above
Method in brief: as §1

| Binder | SPOT peptide array binding signal intensity |
| --- | --- |
| RNNRPVPPPPPMRTT | 99 |

biological target: ScSla1-D1-D2; test: as above
Method in brief: as §1

| Binder | SPOT peptide array binding signal intensity |
| --- | --- |
| RNNRPVPPPPPMRTT | 1300 |

biological target: ScSla1-D3; test: as above
Method in brief: as §1

| Binder | SPOT peptide array binding signal intensity |
| --- | --- |
| RNNRPVPPPPPMRTT | 56.5 |

biological target: SpAbp1-D1; test: as above
Method in brief: as §1

| Binder | SPOT peptide array binding signal intensity |
| --- | --- |
| RNNRPVPPPPPMRTT | 15.5 |

biological target: SpBbc1; test: as above
Method in brief: as §1

| Binder | SPOT peptide array binding signal intensity |
| --- | --- |
| RNNRPVPPPPPMRTT | 41 |

biological target: SpBzz1-D1; test: as above
Method in brief: as §1

| Binder | SPOT peptide array binding signal intensity |
| --- | --- |
| RNNRPVPPPPPMRTT | 2280 |

biological target: SpBzz1-D2; test: as above
Method in brief: as §1

| Binder | SPOT peptide array binding signal intensity |
| --- | --- |
| RNNRPVPPPPPMRTT | 28.8 |

biological target: SpCyk3; test: as above
Method in brief: as §1

| Binder | SPOT peptide array binding signal intensity |
| --- | --- |
| RNNRPVPPPPPMRTT | 23 |

biological target: SpHof1; test: as above
Method in brief: as §1

| Binder | SPOT peptide array binding signal intensity |
| --- | --- |
| RNNRPVPPPPPMRTT | 22.8 |

biological target: SpHof1-2; test: as above
Method in brief: as §1

| Binder | SPOT peptide array binding signal intensity |
| --- | --- |
| RNNRPVPPPPPMRTT | 24.8 |

biological target: SpHof1-3; test: as above
Method in brief: as §1

| Binder | SPOT peptide array binding signal intensity |
| --- | --- |
| RNNRPVPPPPPMRTT | 98.2 |

biological target: SpHse1; test: as above
Method in brief: as §1

| Binder | SPOT peptide array binding signal intensity |
| --- | --- |
| RNNRPVPPPPPMRTT | 52 |

biological target: SpLsb1; test: as above
Method in brief: as §1

| Binder | SPOT peptide array binding signal intensity |
| --- | --- |
| RNNRPVPPPPPMRTT | 44.2 |

biological target: SpLsb4; test: as above
Method in brief: as §1

| Binder | SPOT peptide array binding signal intensity |
| --- | --- |
| RNNRPVPPPPPMRTT | 1450 |

biological target: SpMyo1; test: as above
Method in brief: as §1

| Binder | SPOT peptide array binding signal intensity |
| --- | --- |
| RNNRPVPPPPPMRTT | 662 |

biological target: SpNbp2; test: as above
Method in brief: as §1

| Binder | SPOT peptide array binding signal intensity |
| --- | --- |
| RNNRPVPPPPPMRTT | 8.5 |

biological target: SpPex13; test: as above
Method in brief: as §1

| Binder | SPOT peptide array binding signal intensity |
| --- | --- |
| RNNRPVPPPPPMRTT | 19.5 |

biological target: SpRvs167; test: as above
Method in brief: as §1

| Binder | SPOT peptide array binding signal intensity |
| --- | --- |
| RNNRPVPPPPPMRTT | 1030 |

biological target: SpSla1-D1-D2; test: as above
Method in brief: as §1

| Binder | SPOT peptide array binding signal intensity |
| --- | --- |
| RNNRPVPPPPPMRTT | 134 |

biological target: SpSla1-D3; test: as above
Method in brief: as §1

| Binder | SPOT peptide array binding signal intensity |
| --- | --- |
| RNNRPVPPPPPMRTT | 7 |
